Several values for one entry are separate records, joined by “and”; a condition that tells them apart may be missing. Identical values can stand only once. Counter-ions that a name gives are not always drawn.
Tests used:
Test in all cases: cell viability relative to vehicle control; higher = less cytotoxic
Conditions in all cases: 10 µM
K562 = system: K562
Procedure, shortened: (§1)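 CRISPR-edited SRSF2 P95 mutant and isogenic wild-type clones of four leukaemia lines were screened against Selleck bioactive, kinase and epigenetic probe libraries, with identity-inconsistent compounds removed. Compounds were acoustically dispensed into 384-well plates at a single 10 µM dose, with 2000 cells in 50 µL medium per well. After 48 h, supernatant was removed and CellTiter-Glo luminescence was read. Viability was expressed as percent of the on-plate DMSO vehicle control, analysed in Genedata Screener.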

MARIMO = system: MARIMO
Procedure, shortened: as §1

MOLM14 = system: MOLM14
Procedure, shortened: as §1

OCI-AML2 = system: OCI-AML2
Procedure, shortened: as §1

Compound | cell viability (K562; SRSF2 genotype: SRSF2 P95H/wt) | cell viability (K562; SRSF2 genotype: SRSF2 wt/wt) | cell viability (MARIMO; SRSF2 genotype: SRSF2 P95H/wt) | cell viability (MARIMO; SRSF2 genotype: SRSF2 wt/wt) | cell viability (MOLM14; SRSF2 genotype: SRSF2 P95H/wt) | cell viability (MOLM14; SRSF2 genotype: SRSF2 wt/wt) | cell viability (OCI-AML2; SRSF2 genotype: P95H/wt) | cell viability (OCI-AML2; SRSF2 genotype: wt/wt)
CC1=CCC(C(C)(C)O)CC1 (stereo unspecified) | 102% and 104% | 103% | 101% | 105% | 96.1% | 103% | 103% | 103%
Cc1nc(Nc2ncc(C(=O)Nc3cc(NC(=O)c4cccc(C(F)(F)F)c4)ccc3C)s2)cc(N2CCN(CCO)CC2)n1 | 11.4% and 16% | 20.1% | 50% | 63% | 12.2% | 13.8% | 55.5% | 57.3%
CO/N=C(\C(=O)N[C@@H]1C(=O)N2C(C(=O)O)=C(Cn3ccc(=N)n3CCO)CS[C@H]12)c1csc(N)n1 [Cefoselis sulfate] | 95.5% and 104% | 94% | 92.6% | 98% | 100% | 101% | 103% | 96.8%
OC[C@H]1O[C@H](O[C@H]2O[C@H](CO)[C@@H](O)[C@H](O)[C@H]2O)[C@H](O)[C@@H](O)[C@@H]1O [D-(+)-Trehalose dihydrate] | 103% and 99.5% | 102% | 106% | 111% | 104% | 108% | 105% | 108%
CC(C)(O)[C@H]1CC[C@@](C)(C2[C@@H](O)C[C@@]3(C)[C@@H]4C[C@H](O)C5C(C)(C)[C@@H](O)CCC56CC46CC[C@]23C)O1 (stereo partly specified) [Cycloastragenol] | 105% and 109% | 97.6% | 112% | 118% | 108% | 107% | 111% | 110%
CC(=O)c1ccc(O)cc1O [2,4-Dihydroxyacetophenone] | 100% and 87% | 86.2% | 93.5% | 99.8% | 96% | 94.1% | 92.3% | 94.8%
C/C=C(\C)C(=O)OC1c2c(ccc3ccc(=O)oc23)OC(C)(C)C1OC(=O)/C(C)=C/C (stereo unspecified) [Praeruptorin B] | 83.5% and 92.2% | 90.4% | 84.4% | 111% | 109% | 94.7% | 89.5% | 91.6%
Cn1cc(-c2ccc(S(=O)(=O)n3ccc(/C=C/C(=O)Nc4ccccc4N)c3)cc2)cn1 | 15% and 29.1% | 32% | 6.4% | 5.67% | 7.6% | 2.05% | 8.31% | 8.21%
NC(=O)c1nc(F)cnc1O [Favipiravir (T-705)] | 98.6% and 95.8% | 95.8% | 91.7% | 92.5% | 89.8% | 94.8% | 100% | 93.2%
O=C(C1CCCCC1)N1CC(=O)N2CCc3ccccc3C2C1 (stereo unspecified) [Praziquantel (Biltricide)] | 105% and 101% | 102% | 109% | 107% | 111% | 109% | 115% | 103%
CNCCC(Oc1ccc(C(F)(F)F)cc1)c1ccccc1 (stereo unspecified) [Fluoxetine HCl] | 75.2% and 82.5% | 88.8% | 63.5% | 75.2% | 68.8% | 81.6% | 63.1% | 74.1%
O=C1NC(=O)/C(=C/c2cccc(C(F)(F)F)c2)S1 | 107% and 103% | 110% | 105% | 94.9% | 97.4% | 102% | 111% | 104%
CCOC(=O)C1=C(N)Oc2ccc(Cl)cc2C1C(C#N)C(=O)OCC (stereo unspecified) | 85.4% and 84.9% | 65.4% | 56.6% | 55.8% | 64.2% | 93.2% | 63.7% | 64.2%
CC(C)c1cc(-c2ccc(F)c3ccccc23)nc(N)n1 | 95.5% and 96.7% | 94.9% | 89.5% | 98.3% | 93.1% | 97.9% | 89.7% | 101%
C[C@@H]1C(=O)O[C@H]2C[C@@]34[C@H]5C[C@@H](C(C)(C)C)[C@]36[C@@H](OC(=O)[C@@H]6O)O[C@@]4(C(=O)O5)[C@]21O [Ginkgolide A] | 105% and 100% | 97.8% | 101% | 106% | 105% | 103% | 106% | 95.5%
O=C(Nc1cccc(C2=NCCN2)c1)Nc1cccc(C2=NCCN2)c1 [Imidocarb dipropionate] | 98.4% and 92.2% | 95.3% | 91.5% | 103% | 80.2% | 87.7% | 88.6% | 89.4%
CC[C@H]1[C@@H](O)[C@@H]2[C@H](CC[C@]3(C)[C@@H]([C@H](C)CCC(=O)O)CC[C@@H]23)[C@@]2(C)CC[C@@H](O)C[C@@H]12 [Obeticholic Acid] | 106% and 109% | 102% | 107% | 105% | 103% | 105% | 107% | 110%
Nc1ccc(C(=O)Nc2cccc(-c3nc(N4CCOCC4)c4oc5ncccc5c4n3)c2)cn1 | 75.4% and 89.9% | 95.8% | 73.7% | 79.4% | 103% | 104% | 86.7% | 89.1%
COc1ccc(C2CNC(=O)C2)cc1OC1CCCC1 (stereo not drawn) [S-(+)-Rolipram] | 94.7% and 105% | 102% | 102% | 110% | 99.8% | 108% | 96.7% | 103%
CN(C)c1ccc2nc3ccc(=[N+](C)C)cc-3sc2c1 [Methylene Blue] | 33.4% and 27.2% | 17.1% | 13.1% | 14.2% | 5.69% | 2.58% | 5.27% | 7.07%
Cc1cc(O)c(-c2ccc([C@@H](C)CN)cc2)c2c1[nH]c(=O)c1sccc12 [OTS514 hydrochloride] | 19.6% and 29.6% | 21.7% | 3.37% | 1.35% | 0.27% | 0.16% | 0.39% | 8.87%

Compound | cell viability (K562; SRSF2 genotype: SRSF2 P95H/wt) | cell viability (K562; SRSF2 genotype: SRSF2 wt/wt) | cell viability (MARIMO; SRSF2 genotype: SRSF2 P95H/wt) | cell viability (MARIMO; SRSF2 genotype: SRSF2 wt/wt) | cell viability (MOLM14; SRSF2 genotype: SRSF2 P95H/wt) | cell viability (MOLM14; SRSF2 genotype: SRSF2 wt/wt) | cell viability (OCI-AML2; SRSF2 genotype: P95H/wt) | cell viability (OCI-AML2; SRSF2 genotype: wt/wt)
O=CN1CC/C(=C/c2ccc3c(c2)OCO3)C1=O | 99.4% and 95.3% | 94.6% | 95.2% | 104% | 75.9% | 90.1% | 67.1% | 74.7%
CC(C)OC(=O)CCC/C=C\C[C@@H]1[C@@H](/C=C/[C@@H](O)COc2cccc(C(F)(F)F)c2)[C@H](O)C[C@@H]1O [Travoprost] | 67.1% and 66.4% | 65% | 57.9% | 40.1% | 79.1% | 94.4% | 23.5% | 37.8%
CC(C)N1CCN(Cc2cnc(-c3cc(-c4cccc5[nH]ccc45)cc4[nH]ncc34)o2)CC1 | 39.8% and 29.8% | 36.8% | 53.7% | 52.9% | 68.2% | 61.6% | 30.8% | 39.8%
CN1CCN(C2=Nc3cc(Cl)ccc3Nc3ccccc32)CC1 [Clozapine (Clozaril)] | 85.7% and 106% | 98.8% | 104% | 94.4% | 101% | 106% | 100% | 98.1%
COc1cc2nc(N(C)CCCNC(=O)C3CCCO3)nc(N)c2cc1OC (stereo unspecified) [Alfuzosin hydrochloride (Uroxatral)] | 97% and 98.6% | 95.3% | 91.3% | 98.1% | 96.7% | 97.5% | 90.7% | 103%
C=C[C@H]1CN2CC[C@H]1C[C@H]2[C@H](O)c1ccnc2ccc(OC)cc12 [Quinine hydrochloride dihydrate] | 90.8% and 92.7% | 88% | 87.7% | 86.5% | 79.7% | 93.2% | 88.9% | 84.9%
CC(=O)N1c2ccc(-c3ccc(C(=O)O)cc3)cc2[C@H](Nc2ccc(Cl)cc2)C[C@@H]1C | 59.6% and 63.6% | 74.7% | 23.6% | 28.7% | 16.3% | 14.4% | 7.87% | 17.8%
CNC(=O)c1cccc(-c2ccc3c(N4CCOC[C@@H]4C)nc(N4CCOC[C@@H]4C)nc3n2)c1 [Vistusertib (AZD2014)] | 44.8% and 43.3% | 38.4% | 60.8% | 48.5% | 35.1% | 28.9% | 29.2% | 28.8%
CC#CC(=O)N1CC[C@@H](n2c(=O)n(-c3ccc(Oc4ccccc4)cc3)c3c(N)ncnc32)C1 [ONO-4059 (GS-4059) hydrochloride] | 91% and 102% | 95.7% | 97.2% | 107% | 91.4% | 95.8% | 91% | 88.9%
NCCCNCCCCNCCCN [Spermine] | 104% and 102% | 104% | 103% | 111% | 100% | 103% | 101% | 106%
O=c1c(-c2ccc(O[C@@H]3O[C@H](CO)[C@@H](O)[C@H](O)[C@H]3O)cc2)coc2cc(O)cc(O)c12 [Sophoricoside] | 104% and 106% | 116% | 106% | 103% | 100% | 104% | 109% | 105%
Cc1ccccc1C(=O)Nc1ccc(C(=O)N2CCCC(O)c3cc(Cl)ccc32)c(C)c1 (stereo unspecified) | 89.3% and 84.8% | 85.7% | 80.7% | 99.9% | 84.2% | 91.7% | 91.6% | 83%
O=C1CC[C@@H](C(=O)N2CSC[C@H]2C(=O)O)N1 [Pidotimod] | 99.7% and 104% | 101% | 104% | 99.1% | 104% | 104% | 114% | 104%
CCOc1cc(C(=O)N2CCC(N3CCN(C)CC3)CC2)ccc1Nc1ncc2c(n1)N(C1CCCC1)c1ccccc1C(=O)N2C | 10.3% and 7.13% | 15.2% | 35.2% | 35.2% | 0.3% | 0.37% | 2.24% | 10.6%
Cc1c(C)c2c(c(C)c1OC(=O)CCC(=O)OCCOCCOCCO)CCC(C)(CCCC(C)CCCC(C)CCCC(C)C)O2 (stereo unspecified) [Tocofersolan] | 78.2% and 80.7% | 92.4% | 80.3% | 63.5% | 87.2% | 97.2% | 59.5% | 77.4%
COc1cc2oc(-c3ccccc3)cc(=O)c2c(OC)c1OC [5,6,7-Trimethoxyflavone] | 109% and 110% | 107% | 99.9% | 96.3% | 111% | 110% | 85.1% | 87.3%
OCC1OC(OC2OC(CO)C(O)C(O)C2O)C(O)C(O)C1O [D-(+)-Trehalose Anhydrous] | 109% and 105% | 114% | 111% | 99.1% | 107% | 107% | 99.6% | 102%
C[C@H]1COC2(CCN(c3nc(=O)c4cc(C(F)(F)F)cc([N+](=O)[O-])c4s3)CC2)O1 (racemic) [BTZ043 racemate] | 88.3% and 84.3% | 84.1% | 82.4% | 86.7% | 87% | 85.3% | 91.7% | 86.9%
CC1(C)OC(=O)C=C[C@]2(C)[C@H]3CC[C@@]4(C)[C@H](c5ccoc5)OC(=O)[C@H]5O[C@]54[C@]3(C)C(=O)C[C@@H]12 [Obacunone] | 103% and 98.1% | 95.4% | 92.7% | 95.5% | 97.4% | 102% | 91.1% | 93.6%
CCN(CC)CCNC(=O)c1c(C)[nH]c(/C=C2\C(=O)Nc3ccc(F)cc32)c1C [Sunitinib Malate] | 17.8% and 22.7% | 12.7% | 18.5% | 19.4% | 0.31% | 0.38% | 0.42% | 1.47%
CNC(CC(=O)O)C(=O)O [NMDA (N-Methyl-D-aspartic acid)] | 102% and 94.2% | 99.7% | 101% | 99.5% | 100% | 99% | 94.4% | 107%

Reference: the supplement of paper PMC10981050
